Publication PMC5540273 (PLoS ONE, 2017)

Legend:
Details in all cases: concentration: 1 μM, replicates: in singlicate; n = 1
LCK = system: LCK
LIMK1 = system: LIMK1
LIMK2 = system: LIMK2
LKB1 = system: T1, LKB1
T1 construct: gene STK11

LOK = system: T2, LOK
T2 construct: gene STK10

LRRK2 = system: LRRK2
LTK = system: LTK
LYN = system: LYN
LZK = system: T3, LZK
T3 construct: gene MAP3K13

MAK = system: MAK
MAP3K15 = system: MAP3K15
MAP3K1 = system: MAP3K1
MAP3K2 = system: MAP3K2
MAP3K3 = system: MAP3K3
MAP3K4 = system: MAP3K4
MAP4K2 = system: MAP4K2
MAP4K3 = system: MAP4K3
MAP4K4 = system: MAP4K4
MAP4K5 = system: MAP4K5
MAPKAPK2 = system: MAPKAPK2
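Further: KINOMEscan kinase panel screen.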

| SMILES | %Inh (LCK) [%] | %Inh (LIMK1) [%] | %Inh (LIMK2) [%] | %Inh (LKB1) [%] | %Inh (LOK) [%] | %Inh (LRRK2) [%] | %Inh (LTK) [%] | %Inh (LYN) [%] | %Inh (LZK) [%] | %Inh (MAK) [%] | %Inh (MAP3K15) [%] | %Inh (MAP3K1) [%] | %Inh (MAP3K2) [%] | %Inh (MAP3K3) [%] | %Inh (MAP3K4) [%] | %Inh (MAP4K2) [%] | %Inh (MAP4K3) [%] | %Inh (MAP4K4) [%] | %Inh (MAP4K5) [%] | %Inh (MAPKAPK2) [%] |
| --- | --- | --- | --- | --- | --- | --- | --- | --- | --- | --- | --- | --- | --- | --- | --- | --- | --- | --- | --- | --- |
| CN(C)S(=O)(=O)c1cc(-c2ccc3nccc(-c4cccc(S(N)(=O)=O)c4)c3c2)cnc1N [GSK1669921] | 7 | 86 | 5 | 0 | 0 | 27 | 39 | 0 | 0 | 19 | 23 | 6 | 0 | 0 | 0 | 13 | 5 | 0 | 0 | 19 |
| CCn1c(-c2nonc2N)nc2c(C#CC(C)(C)O)nc(OC[C@H](N)c3ccccc3)cc21 [GSK943949] | 1 | 11 | 6 | 31 | 1 | 14 | 0 | 1 | 0 | 0 | 0 | 0 | 57 | 55 | 1 | 19 | 11 | 8 | 40 | 0 |
| COc1ccc(-c2coc3ccc(-c4nnc(SCc5ccc(OC)c(C(F)(F)F)c5)o4)cc23)cc1 | 0 | 25 | 12 | 0 | 24 | 0 | 27 | 0 | 0 | 22 | 0 | 0 | 10 | 0 | 0 | 0 | 0 | 6 | 0 | 0 |
| Fc1ccc(-c2ncn(C3CCNCC3)c2-c2ccnc(Oc3ccc(-c4ccccc4)cc3)n2)cc1 [SB-245391] | 0 | 0 | 0 | 0 | 21 | 0 | 12 | 9 | 0 | 10 | 22 | 25 | 22 | 29 | 14 | 44 | 3 | 9 | 26 | 0 |
| Cc1ccc(C(=O)N2CC[C@@H](O)C2)cc1-n1c(C)cc(OCc2ccc(F)cc2F)c(Br)c1=O | 99.4 | 0 | 0 | 36 | 0 | 0 | 0 | 74 | 0 | 0 | 0 | 0 | 0 | 0 | 0 | 0 | 0 | 6 | 8 | 0 |
| Cl.c1ccc(-c2ccc3c(Nc4ccc5[nH]ncc5c4)ccnc3c2)nc1 [GW440137] | 42 | 9 | 23 | 0 | 2 | 0 | 18 | 31 | 1 | 21 | 4 | 22 | 0 | 0 | 4 | 0 | 0 | 0 | 0 | 1 |
| O=C(Nc1cccc(-c2nn3ncccc3c2-c2ccnc(Nc3ccccc3)n2)c1)c1c(F)cccc1F [GSK198271] | 99.3 | 75 | 0 | 3 | 99 | 0 | 0 | 99.4 | 0 | 19 | 0 | 3 | 35 | 0 | 35 | 0 | 33 | 33 | 84 | 24 |
| CCCCc1nn2ncccc2c1-c1ccnc(Nc2ccc(N3CCN(C)CC3)cc2)n1 [GW684941] | 99.1 | 70 | 97 | 0 | 60 | 60 | 0 | 83 | 28 | 20 | 9 | 16 | 37 | 49 | 40 | 0 | 12 | 0 | 21 | 0 |
| CC(=O)N1CCN(c2ccc(Nc3nccc(-c4sc(C(C)C)nc4-c4cccc(NS(=O)(=O)c5cccc(Cl)c5)c4)n3)cn2)CC1 [GSK1660437] | 98.6 | 98.4 | 100 | 0 | 96.8 | 24 | 23 | 74 | 29 | 35 | 16 | 12 | 0 | 7 | 0 | 8 | 10 | 13 | 54 | 19 |
